Laboratory results: the supplement of paper PMC6555819

Key:
Experiment in all cases: PBM binding z-score (relative to random genomic background probes); higher = stronger binding; sequences stand for … in GC…GCGATTGACAGCGTAGAATGAAGG
[1] = test system: FXR:RXRa (NR concentration 270 nM, RXRa partner concentration 90 nM)
Summary of the method: (§1)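 On custom Agilent 4×180K arrays, double-stranded probes with 34-nt variable regions carried direct-repeat seeds, single-nucleotide variants, half-site ablations or random human genomic background. Ligand-free nuclear receptor dimers were applied for 1 h, and binding was read with antibodies against each partner (one per run). Binding z-scores come from regression-normalized fluorescence, with the random background probes as reference.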

[2] = test system: LXRa:RXRa (NR concentration 270 nM, RXRa partner concentration 90 nM)
Summary of the method: as §1

[3] = test system: LXRa homodimer (NR concentration 270 nM)
Summary of the method: as §1

[4] = test system: LXRb:RXRa (NR concentration 270 nM, RXRa partner concentration 90 nM)
Summary of the method: as §1

[5] = test system: LXRb homodimer (NR concentration 270 nM)
Summary of the method: as §1

[6] = test system: PPARa:RXRa (NR concentration 270 nM, RXRa partner concentration 90 nM)
Summary of the method: as §1

[7] = test system: PPARg:RXRa (NR concentration 180 nM, RXRa partner concentration 90 nM)
Summary of the method: as §1

[8] = test system: PPARg:RXRa 270nM:90nM, anti-RXR (NR concentration 270 nM, RXRa partner concentration 90 nM)
Summary of the method: as §1

[9] = test system: PPARg:RXRa 30nM:10nM, anti-RXR (NR concentration 30 nM, RXRa partner concentration 10 nM)
Summary of the method: as §1

[10] = test system: PPARg:RXRa 90nM:30nM, anti-RXR (NR concentration 90 nM, RXRa partner concentration 30 nM)
Summary of the method: as §1

Row | Sequence | PBM binding z-score [1] | PBM binding z-score [2] | PBM binding z-score [3] | PBM binding z-score [4] | PBM binding z-score [5] | PBM binding z-score [6] | PBM binding z-score [7] | PBM binding z-score [8] | PBM binding z-score [9] | PBM binding z-score [10]
1 | CCTCGGAGGACCACAGGAGGTCAGAGCTGCCAGA | 0.729 | 1.79 | 0.525 | 1.3 | -0.715 | 1.97 | 0.00464 | 0.0668 | -0.599 | -0.575
2 | TCTTTTAGATCAAAGGTTAAGAAAGCCGAAGCCT | 1.68 | 2.05 | 0.26 | 2.19 | 0.802 | 4.08 | 6.36 | 6.92 | 6.34 | 7.4
3 | ACAGACAGGTGATGAAGCTAACTCAGGCTATCAT | -0.132 | -0.408 | -0.326 | -0.472 | -0.446 | -0.116 | 0.522 | -0.13 | -0.153 | -0.11
4 | CAAACTAGGTCACAGAGGTCAATGTCCGTGCGTA | 6.85 | 6.22 | 6.83 | 6.14 | 1.81 | 6.32 | 10 | 8.44 | 6.44 | 8.59
5 | ATCGATAGGTCGTGAGGTGAGTATACAGAAAGGC | 1.25 | 1.3 | -0.0722 | 1.07 | 0.187 | 2.43 | 1.32 | 1.08 | 0.506 | 0.989
6 | CGTCAAAGTTCAACTAAGGTAGCGTAAAGCACGC | 6.83 | 6.17 | 3.78 | 4.01 | 1.98 | 4.8 | 4.84 | 5.37 | 1.94 | 4.03
7 | ATCTCTAGGTAACACGTTCAGTGAAAGAGAGGAC | 0.359 | 0.232 | 0.454 | 0.113 | 0.898 | 0.511 | 0.99 | 1.06 | 0.213 | 0.803
8 | TCTCGGAGGACATGAAGGTCAGAGCTTTCCAGAG | 0.472 | 1.08 | 0.0663 | 1.15 | -0.779 | 1.77 | 0.175 | 1.63 | 2.55 | 1.8
9 | AAAACGAGGGCACGCTGAGTTGATAGCAGAGTAG | 0.97 | 0.877 | -0.416 | 0.344 | -0.954 | 2.42 | 2.99 | 2.58 | 0.579 | 1.87
10 | TCTAGTTGGTCACGGTGGTCACACACGACGGGTA | -0.0806 | 0.249 | -0.00168 | 0.395 | 0.0154 | 1 | 1.15 | 2.15 | 3.17 | 2.47
11 | CCTACTGGGCCATTCAGAGGTCTTTGATCATATG | -0.281 | -0.261 | -0.37 | -0.49 | -0.94 | 0.481 | 0.251 | 0.437 | -0.397 | -0.188
12 | CGTCCATGGTCAATGCTAGGTCAGTGAAAGCATT | 0.15 | 0.428 | 0.451 | 0.222 | -0.306 | 0.49 | -0.131 | -0.408 | -0.327 | -0.269
13 | AGTCAAAGTTCATCTAGGTAACGTATGATATGCT | 6.72 | 5.89 | 5.49 | 3.77 | 1.5 | 4.97 | 6.95 | 6.52 | 3.52 | 5.74
14 | CCGACTGGGGCAGAAAGCTTACCATACCATCCGG | -0.854 | -0.845 | -0.778 | -0.743 | -0.693 | -0.683 | 0.434 | -0.227 | -0.693 | -0.772
15 | CCTTACGGGTCACTCCAGGTGATAGCATCGGAGT | 5.24 | 5.98 | 0.158 | 3.34 | -0.0681 | 4.26 | 3.57 | 3.66 | 1.31 | 2.64
16 | CATACAGGGTCAGCTAGGCCAGAGTTGGGACGGC | 4.25 | 2.86 | -0.145 | 2.06 | 0.341 | 4.17 | 3.24 | 2.97 | 0.45 | 1.6
17 | ATAGGTAGGTTATCGGGTCATTCAGTTTGCGCAT | 3.2 | 3.22 | 1.93 | 3.17 | 1.52 | 3.82 | 4.18 | 4.48 | 1.91 | 3.81
18 | CCTAGAAGGCCAGGGTCACTCAAGCATTTCGCTT | 2.51 | 1.79 | -0.266 | 2.02 | -0.312 | 3.12 | 0.628 | 1.35 | -0.294 | 0.786
19 | TCTAGCAGGCCAGATGGTCACTCAAGAGGTACGG | -1.05 | -0.551 | -0.782 | -1.05 | -1.42 | -0.0486 | 0.594 | 0.971 | 1.81 | 1.28
20 | TTTACAGGGTCAAAGGCCAGAGTACGAATGTCGA | 6.76 | 5.85 | 2.22 | 4.87 | 1.18 | 6.03 | 8.6 | 7.65 | 6.04 | 7.79
21 | AGAATTAGGTTATACGTAGATCAGGGAAGAAAGT | 0.495 | 0.704 | 0.321 | 0.628 | 0.596 | 2.29 | 2.76 | 2.95 | 1.74 | 2.58
22 | ATTCGGAGGACAAAGGTCAGAGCTACGCCAGTGA | 4.05 | 4.26 | 1.79 | 3.52 | 0.763 | 4.9 | 7.69 | 6.94 | 7.1 | 7.23
23 | ACTAGTTGGTCAGCTGAGCTCACACACAATTCGG | -0.29 | -0.363 | -0.563 | -0.541 | -0.142 | -0.497 | 0.575 | -0.784 | -0.476 | -0.673
24 | CGAGCGAGGGCATGAGTTGATAGCAAATGCCGAT | 0.5 | 0.467 | -0.292 | 0.175 | -1.07 | 0.945 | 0.571 | 0.44 | -0.503 | 0.0146
25 | GGTGCTAGGTCAACTGATGGTCAGCTAAAGCTCG | 4.46 | 3.2 | 0.481 | 2.17 | 0.109 | 3.84 | 3.55 | 3.81 | 0.998 | 2.53
